From PubChem
EPAC1 agonist: agonists of human EPAC1. O95398. EPAC1 agonist qHTS, biochemical assay; response scale: 100% = response to 6.5 mM cAMP. Potency, µM (highest dose often 154 µM), for inactives: at the highest dose activation, hits mostly activators. 360,000 compounds, 0.073% hits. AID 720707; also: nearly all actives have a fitted effect of over 60% in size
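Nucleotide exchange assay: 100 nM EPAC1 with 250 nM Rap1B loaded with BODIPY-GDP and 50 uM GDP, room temperature. Fluorescence (480/540 nm) read every 5 min for 30 min; signal change normalized to 6.5 mM cAMP as full agonist.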
ERG-DNA inh: inhibitors of human ERG Ets domain-DNA interaction. P11308. fluorescence polarization, His-ERG Ets domain / labelled DNA. Potency, µM (top dose mostly 76.9 µM), for the others: at the highest dose FP activity, negative = inhibition, most hits filed as inhibitors. 370,000 compounds, 0.028% hits. AID 624246; active = well fitted inhibition curve with a large enough effect in the polarisation, with a control signal flat; inconclusive = small, poorly fitted or top-dose-only effect, or effect the other way, or a change in a side signal; inactive = no such curve, though single readings can be large or run the other way; the % refers to the polarisation;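 also: polarization taken with two DNA probes labelled with fluorescein and Texas red; % of control where 0% means no effect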
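His-tagged ERG Ets domain (1 uM in the protein solution; 300mM KCl, 50mM Tris-HCl, 1mM EDTA, 1mM DTT, pH 7.5) received compound, then a probe mix of 5 nM fluorescein-DNA and 100nM Texas-615-DNA. Fluorescence polarization was read for both dyes.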
EPAC1 antag: antagonists of human EPAC1. 360,000 compounds, 0.14% hits. Potency, µM (titrated, usually from 115 µM), for the others: at the highest dose activity change, negative = inhibition, usual class: inhibitors. O95398. EPAC1 GEF assay, Rap1b-BODIPY-GDP exchange fluorescence;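 also: plate controls were vehicle for no effect and positive control for full effect; nearly all actives have a fitted effect of over 50% in size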
TDP1 block: inhibitors of human tyrosyl-DNA phosphodiesterase TDP1. recombinant TDP1, AlphaScreen DNA substrate cleavage. Potency, µM (doses to about 130 µM), without a hit: top-dose activity change, negative = inhibition, hits mostly inhibitors. 350,000 compounds, 0.28% hits. AID 485290; also: % is scaled to controls: 0 for no effect and ±100 for the full control effect; nearly all actives have a fitted effect of over 40% in size
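Recombinant human Tdp1 (E. coli-expressed, 1 nM final) preincubated with compounds 15 min at room temperature, then 5'-biotin/3'-phosphotyrosine-FITC DNA substrate (15 nM final) added for 5 min. AlphaScreen beads (10 ug/ml final) added 10 min; cleavage lowers signal.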
EPAC2 agonist: activates human EPAC2 exchange factor; EPAC2 activation, biochemical qHTS; response scale: 100% = 6.5 mM cAMP response; Potency, µM (highest dose often 154 µM), for the others: at the highest dose activation, usual class: activators; 360,000 compounds, 0.079% hits; also: nearly all actives have a fitted effect of over 50% in size
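In this primary screen, activation is scored as increased exchange of BODIPY-GDP from Rap1B by 100 nM EPAC2, with 50 uM GDP as competitor. Signal is normalized to the 6.5 mM cAMP agonist control.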
EPAC2 antag: blocks human EPAC2 exchange factor. Q8WZA2. EPAC2 GEF exchange of Rap1B-BODIPY-GDP, fluorescence. Potency, µM (top dose mostly 114 µM), without a hit: at the top dose activity, negative = inhibition, actives largely listed as inhibitors. 360,000 compounds, 0.18% hits. AID 720708; also: % is scaled to controls: 0 for no effect and ±100 for the full control effect; nearly all actives have a fitted effect of over 45% in size
An asterisk follows results filed as active. Hits are enriched below; roughly 0.54% of the tested compounds scored in any of these assays. Unless noted, calls follow the shape of the dose curve; as a rule, active = well fitted curve in the direction sought with a large enough effect; inconclusive = small, poorly fitted or top-dose-only effect, or another doubt; inactive = no such curve, though single readings can be large; an effect the other way counts as inactive or inconclusive. Potency is read from the fitted curve at half-maximal effect.

Screening CCOC(=O)[C@H]1[C@H]2COc3ccc(C)cc3[C@@H]2N2C(=O)c3ccc(F)cc3NC(=O)[C@@]12C returned EPAC1 agonist 7%, ERG-DNA inh 1%, EPAC1 antag -13%, EPAC2 agonist 10% and EPAC2 antag -30%.
Screening Cc1cccc2cc(CN(Cc3ccccc3)Cc3nnnn3Cc3ccccc3)c(=O)[nH]c12 returned TDP1 block 2%.
For CN(C)c1ccc(C(=O)c2ccc(O)cc2O)cc1 the results were EPAC1 agonist 4%, ERG-DNA inh -25%, EPAC1 antag 2%, TDP1 block 7%, EPAC2 agonist -8% and EPAC2 antag -5%.
For Cc1ccc(C(=O)NCC2CCCN2S(=O)(=O)c2ccc(C)cc2)cc1 (configuration not stated) the results were EPAC1 agonist 6%, ERG-DNA inh 2%, EPAC1 antag -4%, TDP1 block 0%, EPAC2 agonist 4% and EPAC2 antag -14%.
`COc1cccc(CN2C(=O)c3ccccc3NC2c2ccc(OC)c(COc3ccc(NC(C)=O)cc3)c2)c1` (configuration not stated) gave TDP1 block 1%.
Cc1csc2ncc(C(=O)NCc3ccco3)c(=O)n12 was read as EPAC1 agonist 2%, ERG-DNA inh 1%, EPAC1 antag 8%, TDP1 block 45µM*, EPAC2 agonist 4% and EPAC2 antag 5%.
`CCOc1ccc(NC(=O)c2cccc(-n3cccc3)c2)cc1S(=O)(=O)N1CCOCC1` gave TDP1 block 0.79µM*.
`COc1ccc(NS(=O)(=O)c2ccc3c(c2)CCC(=O)N3)cc1` gave TDP1 block 1%.
Screening COc1cc(/C=C2\SC(=Nc3ccccc3)N(CCc3c[nH]c4ccccc34)C2=O)ccc1OC(C)C(=O)O (configuration not stated) returned EPAC1 agonist 100µM*, ERG-DNA inh -3%, EPAC1 antag inconclusive, TDP1 block 0%, EPAC2 agonist -10% and EPAC2 antag inconclusive.
For COc1ccc(C2Nc3ccccc3C(=O)N2Cc2ccccc2)cc1COc1ccc(C#N)cc1 (configuration not stated) the results were TDP1 block 0%.
Screening CCN=c1scc(C)n1/N=C/c1ccc(O)c(O)c1O returned EPAC1 agonist -14%, ERG-DNA inh -11%, EPAC1 antag 45µM*, TDP1 block 6%, EPAC2 agonist -6% and EPAC2 antag -2%.
COc1cccc(Cn2c(=O)sc3ccccc3c2=O)c1 was read as EPAC1 agonist 15%, ERG-DNA inh -1%, EPAC1 antag -29%, TDP1 block -11%, EPAC2 agonist 15% and EPAC2 antag -25%.
For Cc1ccc(C(=O)OC(C)C(=O)c2cc(C)c(C)cc2C)o1 (configuration not stated) the results were EPAC1 agonist 4%, ERG-DNA inh -3%, EPAC1 antag -25%, TDP1 block 56µM*, EPAC2 agonist 9% and EPAC2 antag inconclusive.
`O=C(NN=C1c2ccccc2-c2ccccc21)c1ccccc1` gave EPAC1 agonist 9%, ERG-DNA inh -2%, EPAC1 antag 2%, TDP1 block 20µM*, EPAC2 agonist 13% and EPAC2 antag -7%.
Screening O=C(O)c1cccc(NC(=O)c2ccc3c(c2)C(=O)N(Cc2ccco2)C3=O)c1 returned EPAC1 agonist -3%, ERG-DNA inh -10%, EPAC1 antag 8%, TDP1 block 50µM*, EPAC2 agonist 7% and EPAC2 antag 5%.
Screening COc1ccc(C2c3c(n(Cc4ccccc4)cnc3=N)Oc3ccc4ccccc4c32)cc1OC (configuration not stated) returned TDP1 block 5%.
`Cn1cc(P(=O)(c2ccccc2)c2ccccc2)c2ccccc21` gave TDP1 block 0%.
